The source made the active and inactive calls. Calls follow the shape of the dose curve; as a rule, active = well fitted curve in the direction sought with a large enough effect; inconclusive = small, poorly fitted or top-dose-only effect, or effect the other way, or another doubt; inactive = no such curve, though single readings can be large or run the other way.

The test is described as follows: Inducers of the Endoplasmic Reticulum Stress Response (ERSR) in human glioma: Validation (AID 504836). The following applies: human glioma cells, ER stress response reporter; series mostly up to 38.3 µM. An excerpt: Primary protein unfolding takes place for many diseases, including diabetes and hypoxia, , and triggers a reaction in the cells called ER stress response (ERSR). ). ERSR is designed as a repair mechanism, but ultimately leads to cell death via apoptosis if conditions triggering protein unfolding persist (1). The molecular clue to ERSR activation is the enhancement of the expression of key molecular chaperones, including the glucose regulated protein (GRP) 78. GRP78 is the main sensor for protein folding and the main actuator of the ERSR.
In a collaboration between the Southern Research Institute and the NIH Chemical Genomics Center, a cell based screen was developed that reliably uses GRP78 as a sensor to identify small molecules as inducers of ERSR. In resting conditions, GRP78 binds proteins and acts as a natural repressor. Once unfolded proteins are present in the ER, GRP78 releases some of the repressors and binds to the unfolded proteins. The release of the repressors executes the ERSR program. Using a human glioma cell line in a miniaturized, luminescent format, a high-throughput screen was developed to identify actuators of the ERSR.
(1) Soboloff, J. and S. A. Berger (2002). "Sustained ER Ca2+ depletion suppresses protein synthesis and induces activation-enhanced cell death in mast cells." J Biol Chem 277(16): 13812-20.
NIH Chemical Genomics Center [NCGC]
NIH Molecular Libraries Probe Centers Network [MLPCN]
Assay Submitter (PI): Maurizio Grimaldi, Southern Research Institute
Stable transfected human glioma cell line, U87-MG, are dispensed at density 1000 cells/well into Greiner white solid bottom 1536-well assay plates. Compounds are transferred via Kalypsys pin tool equipped with 1536-pin array (10nl slotted pins, V&P Scientific, San Diego, CA). The assay plates will be incubated for 16 hours and developed by adding appropriate quantities of the Promega Bright Glo reagent. The plates will be incubated at room temperature for 10 minutes prior to being transferred into a ViewLux high-throughput CCD imager (PerkinElmer), wherein end-point measurements of luminescence are acquired.
Take `Oc1ccc2c3c1O[C@H]1c4[nH]c5ccccc5c4C[C@@]4(O)C(C2)N(CC2CC2)CCC314` (stereo not given in full): the compound was classed as inactive. For `CCCN(CCC)[C@@H]1CCc2cccc(O)c2C1`, the outcome was inactive. As for `C=CCN1CCC23c4c5ccc(O)c4O[C@H]2C(=O)CC[C@@]3(O)C1C5` (stereo not given in full), the entry is “inactive”. `CCCN(CCC)CCc1c[nH]c2ccc(C(N)=O)cc12`: the compound was called inactive. Regarding `COc1ccc2c(c1)C13CCCCC1C(C2)N(C)CC3` (stereo not given), the compound was called inactive.

On to `Cc1[nH]c2ccc(O)cc2c1CCN`, for which the outcome was inactive. As for `Clc1ccc(N2CC3CCC(C2)N3)nn1`, the compound was classed as inactive. As for `CN1CCc2cc(O)cc3c2[C@H]1Cc1ccc(O)c(O)c1-3`, the entry is “inactive”; as for `NC(Cc1cc(O)c(O)cc1O)C(=O)O` (stereo not given), “inactive”. As for `C[N+]1(C)CCN(c2ccccc2)CC1`, the result was inactive. As for `Cc1c2ccncc2c(C)c2c1[nH]c1ccccc12`, the entry is “inactive”; as for `C=CCN1CCc2cccc3c2[C@H]1Cc1ccc(O)c(O)c1-3`, “inactive”; as for `O=P(O)(O)C(Cl)(Cl)P(=O)(O)O`, “inactive”.

`Cc1o[nH]c(=O)c1CC(N)C(=O)O` (stereo not given): the call was inactive. As to `N#CCCN`, the call was inactive. Take `c1ccc2c(c1)[I+]c1ccccc1-2`: the outcome was inactive. In the case of `Ic1ccccc1CNC1C2CCN(CC2)C1C(c1ccccc1)c1ccccc1` (stereo not given), the compound was classed as inactive. As for `CN(C(=O)Cc1ccc(Cl)c(Cl)c1)C(CN1CCCC1)c1cccc(OCC(=O)O)c1` (stereo not given), the entry is “inactive”. Regarding `CCCN(CCC)[C@H]1CCc2c(F)ccc(O)c2C1`, the call was inactive. As for `COc1ccc2[nH]c3c(c2c1)CCNC3`, the entry is “inactive”; as for `COc1ccc2[nH]cc(CCN)c2c1`, “inactive”; as for `N#C/C(=C/c1ccc(O)c(O)c1)C(N)=S`, “inactive”. As for `C[N+]1(C)CCc2cc3c(cc2[C@H]1[C@@H]1OC(=O)c2c1ccc1c2OCO1)OCO3`, the entry is “inactive”; as for `CC(=O)OCC1=C(C(=O)O)N2C(=O)[C@@H](NC(=O)CCC[C@@H](N)C(=O)O)[C@H]2SC1`, “inactive”; as for `NC(CCCCCP(=O)(O)O)C(=O)O` (stereo not given), “inactive”.

On to `N=C(N)c1ccc(CS(=O)(=O)F)cc1`, for which the result was inactive. As for `CC(=O)c1c(O)c(C)c(O)c(Cc2c(O)c3c(c(C(=O)/C=C/c4ccccc4)c2O)OC(C)(C)C=C3)c1O`, the entry is “inactive”; as for `c1ccc2cc(CC3=NCCN3)ccc2c1`, “inactive”; as for `Nc1ccc(CCN2CCN(c3cccc(C(F)(F)F)c3)CC2)cc1`, “inactive”. As for `CCCN1CCC[C@@H](c2cccc(O)c2)C1`, the entry is “inactive”.

Take `NCC(O)c1cc(O)c(O)cc1F` (stereo not given): the outcome was inactive. As for `C[N+](C)(C)CCOC(=O)CBr`, the entry is “inactive”; as for `Cc1sc2ccccc2c1CC1=NCCN1`, “inactive”. Turning to `COc1cc(CC(C)N)c(OC)cc1I` (stereo not given), the compound was classed as inactive. As for `C[C@H](Cc1ccc2c(c1)OC(C(=O)O)(C(=O)O)O2)NC[C@H](O)c1cccc(Cl)c1`, the entry is “inactive”; as for `OC1CCCCC1N1CCC(c2ccccc2)CC1` (stereo not given), “inactive”. As for `C[N+]1(C)C2CCC1CC(OC(=O)c1c[nH]c3ccccc13)C2` (stereo not given), the entry is “inactive”; as for `CN1CC[C@@]2(C)c3cc(O)ccc3N(C)C12` (stereo not given in full), “inactive”; as for `CCOC(=O)c1ncn2c1[C@@H]1CCCN1C(=O)c1cc(OC)ccc1-2`, “inactive”. As for `CCS(=O)(=O)Nc1cccc(C(=C2CCCCC2)c2cnc[nH]2)c1`, the entry is “inactive”.

For the origin of these results see PubChem BioAssay (NCATS).
